# Many of the other results were omitted from the sample, so the strongest signals are more common in it than they were.
# Experiments:
# Assay in all cases: glycan array binding signal (z-score within array); higher = stronger binding
# Details in all cases: glycan notation: IUPAC condensed, linker removed
# [1] = target: Fuc(a1-2)Gal(b1-3)GlcNAc(b1-2)Man(a1-3)[Fuc(a1-2)Gal(b1-3)GlcNAc(b1-2)Man(a1-6)]Man(b1-4)GlcNAc(b1-4)[Fuc(a1-6)]GlcNAc
# How it was run: (§1)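 Negative Z-scores can be read as non-binding. The Z-score is calculated within each array and then averaged across arrays of one protein sequence at different concentrations or buffers and across linkers. Arrays, 3228 in all, were curated from the Consortium for Functional Glycomics database and kept only where the protein sequence was available.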
# [2] = target: Fuc(a1-2)Gal(b1-4)Fuc(a1-3)]GlcNAc(b1-2)Man(a1-3)[Fuc(a1-2)Gal(b1-4)[Fuc(a1-3)]GlcNAc(b1-2)Man(a1-6)]Man(b1-4)GlcNAc(b1-4)GlcNAc
# How it was run: as §1
# [3] = target: Fuc(a1-2)Gal(b1-4)Glc6S
# How it was run: as §1
# [4] = target: Fuc(a1-2)Gal(b1-4)GlcNAc
# How it was run: as §1
# [5] = target: Fuc(a1-2)Gal(b1-4)GlcNAc(b1-2)Man(a1-3)[Fuc(a1-2)Gal(b1-4)GlcNAc(b1-2)Man(a1-6)]Man(b1-4)GlcNAc(b1-4)[Fuc(a1-6)]GlcNAc
# How it was run: as §1
# [6] = target: Fuc(a1-2)Gal(b1-4)GlcNAc(b1-6)GalNAc
# How it was run: as §1
# [7] = target: Fuc(a1-2)Gal(b1-4)[Fuc(a1-3)]GlcNAc(b1-3)GalNAc
# How it was run: as §1
# [8] = target: Fuc(a1-2)Gal3S(b1-4)GlcNAc
# How it was run: as §1
# [9] = target: Fuc(a1-2)[Gal(a1-3)]Gal(b1-3)GlcNAc(b1-3)GalNAc
# How it was run: as §1
# [10] = target: Fuc(a1-2)[Gal(a1-3)]Gal(b1-4)GlcNAc(b1-2)Man(a1-3)[Fuc(a1-2)[Gal(a1-3)]Gal(b1-4)GlcNAc(b1-2)Man(a1-6)]Man(b1-4)GlcNAc(b1-4)[Fuc(a1-6)]GlcNAc
# How it was run: as §1
# [11] = target: Fuc(a1-2)[GalNAc(a1-3)]Gal(b1-3)GlcNAc(b1-2)Man(a1-3)[Fuc(a1-2)[GalNAc(a1-3)]Gal(b1-3)GlcNAc(b1-2)Man(a1-6)]Man(b1-4)GlcNAc(b1-4)[Fuc(a1-6)]GlcNAc
# How it was run: as §1
# [12] = target: Fuc(a1-2)[GalNAc(a1-3)]Gal(b1-4)GlcNAc(b1-2)Man(a1-3)[Fuc(a1-2)[GalNAc(a1-3)]Gal(b1-4)GlcNAc(b1-2)Man(a1-6)]Man(b1-4)GlcNAc(b1-4)[Fuc(a1-6)]GlcNAc
# How it was run: as §1
# [13] = target: Fuc(a1-2)[GalNAc(a1-3)]Gal(b1-4)GlcNAc(b1-3)Gal(b1-4)GlcNAc(b1-3)Gal(b1-4)GlcNAc
# How it was run: as §1
# [14] = target: Fuc(a1-2)[GalNAc(a1-3)]Gal(b1-4)[Fuc(a1-3)]GlcNAc(b1-3)GalNAc
# How it was run: as §1
# [15] = target: Fuc(a1-3)[Gal(b1-4)]GlcNAc(b1-2)Man(a1-3)[Fuc(a1-3)[Gal(b1-4)]GlcNAc(b1-2)Man(a1-6)]Man(b1-4)GlcNAc(b1-4)GlcNAc
# How it was run: as §1
# [16] = target: Fuc(a1-3)[GalNAc(b1-4)]GlcNAc6S
# How it was run: as §1
# [17] = target: Gal(a1-2)Gal
# How it was run: as §1
# [18] = target: Gal(a1-3)Gal(b1-4)[Fuc(a1-3)]GlcNAc
# How it was run: as §1
# [19] = target: Gal(b1-3)Gal
# How it was run: as §1
# [20] = target: Gal(b1-3)GalNAc(b1-3)Gal
# How it was run: as §1
# [21] = target: Gal(b1-3)GalNAc(b1-3)Gal(a1-4)Gal(b1-4)Glc
# How it was run: as §1
# [22] = target: Gal(b1-3)GlcNAc(a1-3)Gal(b1-4)GlcNAc
# How it was run: as §1
# [23] = target: Gal(b1-3)GlcNAc(b1-3)Gal(b1-4)GlcNAc(b1-2)[Gal(b1-3)GlcNAc(b1-3)Gal(b1-4)GlcNAc(b1-6)]Man(a1-6)[Gal(b1-3)GlcNAc(b1-3)Gal(b1-4)GlcNAc(b1-2)Man(a1-3)]Man(b1-4)GlcNAc(b1-4)[Fuc(a1-6)]GlcNAc
# How it was run: as §1
# [24] = target: Gal(b1-3)[Fuc(a1-4)]GlcNAc(b1-6)GalNAc
# How it was run: as §1
# [25] = target: Gal(b1-3)[Neu5Ac(a2-6)]GlcNAc(b1-4)Gal(b1-4)Glc
# How it was run: as §1
# [26] = target: Gal(b1-4)Glc
# How it was run: as §1
binder,measurement,setting,value
Epa8 (Candida glabrata) (protein) MGSSHHHHHHSSGLVPRGSHMASSRALSDYPLGCSPLLGTKLTPGLSMELYEYPLDNHGIGPHCWDPAYLNPEYPRTGFESHKLIGTAQNVMSLNFEHRTQDCHVEFSNLPASFNFPDQITLTNFTMLLYGYFKPKESGRYRFHMEADDLLLMNLGAGNAFDCCAHEATRNNLGDYIAYDIWAGTRKDVEVFLEKEVFYPLRLFFNNRDGRAALDFSYYLNGATEPGTDIPELLFSLPDGESCPAYI,glycan array binding signal (z-score),[1],0.141
same,glycan array binding signal (z-score),[2],4.2
same,glycan array binding signal (z-score),[3],0.004
same,glycan array binding signal (z-score),[4],-0.45
same,glycan array binding signal (z-score),[5],-0.33
same,glycan array binding signal (z-score),[6],0.724
same,glycan array binding signal (z-score),[7],2.63
same,glycan array binding signal (z-score),[8],-0.437
same,glycan array binding signal (z-score),[9],0.166
same,glycan array binding signal (z-score),[10],0.03
same,glycan array binding signal (z-score),[11],0.09
same,glycan array binding signal (z-score),[12],0.443
same,glycan array binding signal (z-score),[13],0.493
same,glycan array binding signal (z-score),[14],3.16
same,glycan array binding signal (z-score),[15],-0.093
same,glycan array binding signal (z-score),[16],-0.401
same,glycan array binding signal (z-score),[17],-0.54
same,glycan array binding signal (z-score),[18],-0.506
same,glycan array binding signal (z-score),[19],0.171
same,glycan array binding signal (z-score),[20],-0.026
same,glycan array binding signal (z-score),[21],0.394
same,glycan array binding signal (z-score),[22],1.57
same,glycan array binding signal (z-score),[23],2.13
same,glycan array binding signal (z-score),[24],2.52
same,glycan array binding signal (z-score),[25],-0.392
same,glycan array binding signal (z-score),[26],-1.15
